High-throughput results as filed in PubChem BioAssay.
TRPM1 prom inh: reduces MITF-dependent TRPM1 promoter luciferase signal; AID 488899; inhibition, % at 12.5 µM; SK-MEL-5 TRPM1 promoter luciferase, 24 h; 0.83% of 330,000 active;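 active = mean inhibition across replicates of 60% or more, whatever share of single replicates reaches that level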
MITF act: activators of MITF-driven TRPM1 promoter activity in SK-MEL-5 cells; 0.75% of 300,000 active; activation, % at 12.5 µM; SK-MEL-5 TRPM1-promoter luciferase, 24 h; % of positive control, neutral wells = 0;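 active = mean activation of at least 80% with every replicate also reaching 80%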;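 also: 0% = neutral control wells and 100% = parthenolide positive control wells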
esBAF inh: blocks esBAF chromatin remodeling in mouse ES cells; Bmi1-luciferase knock-in reporter, 24 h; 100% = twice the neutral-well signal; reporter increase, % at 12.5 µM; 2% of 350,000 active; AID 602393; in the data active = activation above about 40%;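 also: 0% = median of the plate's neutral control wells and 100% = double that signal; a rise in the Bmi1 reporter signal indicates esBAF inhibition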
Wnt bcat act: Wnt/beta-catenin pathway activation | 1.2% of 300,000 active | activation, % at 9.35 µM | AID 743398 | Wnt/beta-catenin reporter cell assay, activator, plate reader; in the data active = activation above about 30%, passing the limit was not always enough;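 also: 0% = neutral control wells and 100% = positive control wells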
PAX8 reporter: inhibitors of PAX8 transcriptional activity in RMG-I cells; RMG-I TPO-luciferase reporter, SteadyGlo, 24 h; inhibition, % at 12.6 µM; 1.2% of 360,000 active; AID 652154;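 active = mean replicate inhibition at least 60% with every replicate also reaching 60%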;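 also: luciferase light reporting Pax8 driven TPO promoter activity; plate controls were median of neutral control wells for no effect and mitoxantrone controls for full effect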
EWS-Fli block: inhibitors of EWS/Fli oncoprotein transcriptional activity; A673 NR0B1-luciferase reporter, viability-normalised; inhibition, % at 12.6 µM; 0.67% of 350,000 active;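 active = mean inhibition of at least 50% after viability correction, with every replicate also passing that limit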;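 also: firefly luciferase signal divided by Alamar Blue viability fluorescence both relative to DMSO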
An asterisk follows results filed as active; ? = inconclusive; . = not tested or not shown. A selection: hits, their analogues and other compounds. The true share with any hit is near 4%.

SMILES	TRPM1 prom inh	MITF act	esBAF inh	Wnt bcat act	PAX8 reporter	EWS-Fli block
Cc1noc(C)c1NC(=O)Nc1ccc2c(c1)CC(=O)N([C@@H](C)CO)C[C@@H](C)[C@H](CN(C)Cc1ccncc1)O2	.	.	2	.	6	-7
C[C@H]1CCCCO[C@@H](CN(C)S(=O)(=O)c2ccccc2)[C@@H](C)CN([C@@H](C)CO)C(=O)c2cc(NS(=O)(=O)c3cn(C)cn3)ccc2O1	.	.	-1	.	5	5
O=C(CC1CC1)N1CC(=O)N2[C@H](CO)[C@H](c3ccc(C#Cc4cccc(F)c4)cc3)[C@H]2C1	.	.	.	.	.	-7
C(=N\Nc1nc(-c2ccccc2)cs1)/c1cccs1	-47	51	.	56*	-160	.
c1ccc2oc(-c3[nH]ncc3CN3CCSCC3)cc2c1	14	-12	.	-1	-6	1
Cc1ccc(C)c(NC(=S)c2ccccn2)c1	-10	13	46*	36*	-77	.
Cn1c(=O)c2c(O)c(Cc3ccccc3)c(=O)[nH]c2n(C)c1=O	-7	9	53*	0	-12	8
COc1ccc(/C=C(\CC(=O)O)c2nc3ccccc3s2)cc1O	3	2	9	5	-1	1
Clc1ccccc1-c1cc2nc(NCc3ccco3)ccn2n1	.	.	72*	3	-201	-102
O=C(CCl)N(c1ccccc1)c1c[nH]c2ccccc12	86*	-85	.	.	.	.
COc1ccc2oc(C(=O)Nc3ccc(C)cn3)c(C)c2c1	-72	76	?	38*	-52	-48
c1c2c(cc3sc(N4CCCCC4)nc13)OCO2	10	-4	.	54*	-52	.
COc1ccc2c3c([nH]c2c1)[C@@H](CO)N(C(=O)NC1CCCC1)CC31CN(S(C)(=O)=O)C1	.	.	.	.	.	15
C=CCN(CC=C)Cc1nc(N)nc(Nc2ccccc2C)n1	-7	4	9	1	-8	3
COc1cc(N2C(=O)C=CC2=O)c(OC)cc1Cl	-4	.	.	-11	110*	28
Cc1cccc(NC(=O)N2CCCCCC2)c1	-30	33	43*	6	-85	-44
CC(C)NC(=O)N(C)C[C@H]1Oc2ncc(C#CCC3CCCC3)cc2C(=O)N([C@H](C)CO)C[C@@H]1C	.	.	2	.	.	7
COc1ccc2c3c([nH]c2c1)[C@@H](CO)N(C(=O)CN1CCOCC1)CC31CCN(C(C)=O)CC1	.	.	.	.	.	36
N/C(=N\OC(=O)c1ccco1)c1ccc(Cl)cc1	-56	56	?	65*	-198	-87
C[C@@H]1CCCCO[C@H](CN(C)Cc2ccc(C(F)(F)F)cc2)[C@@H](C)CN([C@H](C)CO)C(=O)c2cc(NC(=O)Cc3ccccc3)ccc2O1	.	.	-3	.	-8	-25
COc1cc2ccccc2cc1C(=O)N/N=C/c1cccs1	.	.	-3	.	41	58*
C[C@@H]1CN([C@H](C)CO)C(=O)c2cccc(NC(=O)Nc3ccc4c(c3)OCO4)c2O[C@@H]1CN(C)C(=O)Nc1ccccc1	.	.	7	.	11	3
Cn1c(-c2ccccc2)c(CCO)c2ccccc21	1	.	-5	9	-2	.
COc1ccc(NC(=O)Nc2ccc(F)cc2F)cc1	-86	92*	?	.	-189	-109
N/C(=N\OC(=O)c1ccco1)c1cccnc1	-31	32	.	38*	-91	-48
Nc1cc(N)c(OCC(F)(F)F)cc1OCC(F)(F)F	65*	-66	-13	.	.	.
O=S(=O)(/C(=C\c1ccc(C(F)(F)F)cc1)c1nc2ccccc2[nH]1)c1ccccc1	97*	-97	.	.	.	.
COc1ccc(S(=O)(=O)N[C@H]2CC[C@@H](CC(=O)N3CCN(c4ccccc4)CC3)O[C@H]2CO)cc1	.	.	8	.	18	1
CN1CCSc2ccc(C(=O)NCc3cccc(F)c3)cc21	.	.	9	11	-26	-8
